Results as given in PubChem BioAssay (NCI).
This is part of a sample that, as a whole, favours compounds with a hit. Of some 83,000 tested, about 20% had one in any assay.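 Cell lines were cultured in 96-well plates, exposed to a single compound concentration, and assessed for percent growth 48 hours later.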 A number with no mark means an inactive call. The source made the active and inactive calls. How the source made its calls: active means growth percent below 10; inactive means the rest.

Tested on: HL-60(TB) leukemia
Experiment: NCI-60 one-dose screen, 48 h (100 = growth as untreated, 0 = no growth, -100 = all killed)
Conditions: 10 µM unless noted

Row | SMILES | growth
1 | COc1ccc(C/C(C)=C(\c2ccc(OCCN3CCCCCC3)cc2)c2ccc(OC(=O)C3CCCCC3)cc2)cc1 | 17.1%
2 | Cn1c(COC(=O)N2CCCCC2)nc2c(N3CCOCC3)nc(-c3ccccc3)nc21 | -28% (active)
3 | COc1ccc(-c2nn(-c3cccc(NC(=O)Nc4ccccc4)c3)cc2-c2ccncc2)cc1Cl | -10.6% (active)
4 | COc1cccc(/C=N\NC(=O)c2ccncc2)c1O | 9.43% (active)
5 | COc1cccc(C(=O)Nc2ccc(CN3CCc4nc5cc(OC)c(OC)cc5cc43)cc2)c1 | 60%
6 | O=C(O)c1cn(C2CC2)c2cc(N3CCN(C(=O)Nc4nc(-c5ccccc5)cs4)CC3)c(F)cc2c1=O | 3.14% (active)
7 | COCCCNc1nc(NC(=O)c2cc(Br)cc(C(F)(F)F)c2)cc(-c2cccnc2)n1 | 94.6%
8 | CC(C)(C)C(CCc1ccc(Cl)cc1)N1CCN(C2CCCCC2)CC1 (stereo unspecified) | 48.2%
9 | Clc1ccc(N/N=C(/c2ccccc2)c2ccccn2)nc1 | 3.11% (active)
10 | O=S(=O)(NCCNc1cc(-c2cn(-c3ccccc3)nc2-c2cccc(O)c2)ccn1)c1ccc(F)cc1 | 6.88% (active)
11 | CCOc1nc(-c2ccccc2)cc2c(O)c(C(=O)n3nc(C)cc3C)[nH]c(=O)c12 | 103%
12 | Cc1nn(-c2ccccc2)c(N)c1N=C1NC(=O)/C(=C/c2ccc(Br)cc2)S1 | 77.9%
13 | COc1ccc(-c2nc(-c3cc(OC)cc(OC)c3)[nH]c2-c2ccc(OC)cc2)cc1 | 30.1%
14 | Clc1ccc(-c2cn(-c3ccccc3)c(-c3ccccc3)n2)cc1 | 47.5%
15 | Cn1c(=O)c2[nH]c(Cc3ccc4c(c3)OCO4)nc2n(C)c1=O | 104%
16 | CCOc1cc(C(C)(C)C)ccc1C1=N[C@H](c2ccc(Cl)cc2)[C@H](c2ccc(Cl)cc2)N1C(=O)N1CCN(CC#Cc2cccc3c2CN([C@@H]2CCC(=O)NC2=O)C3=O)CC1 | -20.9% (active)

Row | SMILES | growth
17 | CCN1CCN(CCNc2nccc(-c3c(-c4ccc(F)c(O)c4)nc4occn34)n2)S1(=O)=O | 1.1% (active)
18 | COc1ccc(/C(C#N)=C/c2nc3c(N4CCOCC4)nc(Cl)nc3n2C)cc1OC | -28% (active)
19 | C[C@@H]1CC[C@@H]2[C@@H]1[C@H](OC(=O)/C=C/c1ccccc1)[C@]1(C3CCCCC3)C[C@@H](NC(=O)CO)[C@@]2(C)O1 | 104%
20 | COc1cc(-c2nn(-c3cccc(NC(=O)CCN4CCN(c5ccccc5)CC4)c3)cc2-c2ccncc2)ccc1Cl | 13%
21 | O=C1CC(c2ccc3c(c2)OCO3)Nc2ccccc21 (stereo unspecified) | 0.897% (active)
22 | OCc1cnc2ccccc2c1NC1CCCCCC1 | 88.5%
23 | COc1ccc(/C=N\NC(=O)CN2CCN(c3cc4c(cc3F)c(=O)c(C(=O)N/N=C/c3ccc(OC)cc3)cn4C3CC3)CC2)cc1 | 86.6%
24 | Fc1ccc(NCc2nnc(-c3ccc(Cl)cc3)o2)cc1 | 69.5%
25 | Cc1ccc(C)c2c(C)c(C(=O)Nc3cccc(-n4cccn4)c3)oc12 | 87.9% [50 µM]
26 | COc1ccc(OC)c(/C=C/C(=O)c2c(C)nc3ccccc3c2/C=C/c2ccccc2)c1 | 47%
27 | N#Cc1ccc(O)c(C2=NCC(c3ccc(-c4ccccc4)cc3)O2)c1 (stereo unspecified) | -17.3% (active)
28 | Oc1ccccc1-c1nc2c3ccccc3c3ccccc3c2o1 | 88%
29 | CC[C@H](C)[C@H](NC(=O)[C@H](CCCNC(=N)N)NC(=O)[C@H](Cc1c[nH]c2ccccc12)NC(=O)[C@@H](NC(=O)[C@H](CCCCN)NC(=O)[C@H](CCCCN)NC(=O)[C@@H](NC(=O)[C@@H](NC(=O)[C@@H](NC(=O)[C@H](CCCCN)NC(=O)[C@H](Cc1ccccc1)NC(=O)[C@H](CCCCN)NC(=O)[C@H](CCCCN)NC(=O)[C@H](Cc1ccccc1)NC(=O)[C@@H](NC(=O)[C@@H](N)CCCCN)[C@@H](C)CC)[C@@H](C)O)[C@@H](C)CC)[C@@H](C)CC)C(C)C)C(=O)N[C@@H](Cc1ccccc1)C(=O)NCC(=O)N[C@@H](CCCNC(=N)N)C(=O)N[C@@H](Cc1ccccc1)C(N)=O | 14.9%
30 | COC1C/C(=N\O)C2OC(c3ccccc3)OCC2O1 (stereo unspecified) | 101%
31 | CN1CCN(Cc2cc(NC(=O)c3cccc(C#Cc4cccc5[nH]nc(N)c45)c3)cc(C(F)(F)F)c2)CC1 | 0.0221% (active)
